From PubChem BioAssay (EPA / NIEHS)
Records with an inconclusive call do not appear. Calls of active or inactive are those of the source. The calls were made as follows, unless noted: active = hit-call score of the fitted dose curve at least 0.9, where 1 is the maximum; inactive = score below 0.9.

Tests used:
[1] = CCTE_Deisenroth_AIME_384WELL_CTox_Active: Cytotoxicity Assessment (CTOX) in CCTE's 384-well Estrogen Receptor Transactivation Assay with AIME metabolic competence (metabolism positive), Deisenroth Lab (AID 2284037; active = hit-call score of the fitted dose curve at least 0.9, where 1 is the maximum;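 also: chemicals first conditioned 2 h by alginate-bound induced rat liver S9 before cells; activity means signal loss indicating cell death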)
Outline: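 Chemicals pre-incubated 2 hours with alginate-immobilised phenobarbital/beta-naphthoflavone-induced male Sprague Dawley rat liver S9, then conditioned medium applied 24 hour to VM7Luc4E2 cells. Viability by fluorogenic protease substrate; 10-point series 0.002 - 200 uM.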

[2] = biological target: Estrogen receptor (Homo sapiens) (UniProt P03372); assay: CCTE_Deisenroth_AIME_384WELL_LUC_Inactive: CCTE's 384-well Estrogen Receptor Transactivation Assay without AIME metabolic competence (ERTA luciferase; metabolism negative), Deisenroth Lab (AID 2284038; active = hit-call score of the fitted dose curve at least 0.9, where 1 is the maximum;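 also: hits raise estrogen receptor luciferase signal so potencies reflect agonists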)
Chain of Estrogen receptor (Homo sapiens) (P03372 whole entry, looked up): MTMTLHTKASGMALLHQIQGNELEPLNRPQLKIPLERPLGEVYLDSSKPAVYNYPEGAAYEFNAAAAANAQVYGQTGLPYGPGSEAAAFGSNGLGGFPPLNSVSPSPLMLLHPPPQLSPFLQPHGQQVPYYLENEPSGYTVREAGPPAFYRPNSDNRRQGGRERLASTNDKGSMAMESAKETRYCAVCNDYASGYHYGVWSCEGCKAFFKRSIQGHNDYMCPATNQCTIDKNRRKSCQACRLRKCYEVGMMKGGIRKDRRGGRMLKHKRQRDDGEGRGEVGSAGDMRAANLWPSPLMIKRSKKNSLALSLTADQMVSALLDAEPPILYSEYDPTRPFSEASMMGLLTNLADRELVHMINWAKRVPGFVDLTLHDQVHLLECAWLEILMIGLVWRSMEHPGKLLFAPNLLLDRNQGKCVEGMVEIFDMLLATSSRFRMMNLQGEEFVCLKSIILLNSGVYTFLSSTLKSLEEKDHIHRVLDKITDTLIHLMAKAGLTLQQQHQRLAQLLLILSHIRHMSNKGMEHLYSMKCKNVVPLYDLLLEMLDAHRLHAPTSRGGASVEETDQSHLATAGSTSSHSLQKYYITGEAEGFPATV
Outline: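 Metabolism-negative mode: chemicals (10-point, 0.002–200 uM) held 2 h with alginate-water microspheres, then conditioned medium applied to VM7Luc4E2 cells for 24 h. Luciferase induction referenced to 17beta-estradiol.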

[3] = biological target: Estrogen receptor (Homo sapiens) (UniProt P03372); assay: CCTE_Deisenroth_AIME_384WELL_LUC_Shift: CCTE's 384-well Estrogen Receptor Transactivation Assay with AIME metabolic competence data shift (ERTA luciferase; difference in metabolism positive and negative), Deisenroth Lab (AID 2284041);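 also: shift is response with S9 minus without S9 so positive means metabolism raised ER signal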
Outline: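 Chemicals (0.002–200 uM, 10 points) pre-incubated 2 h with alginate-encapsulated induced male Sprague Dawley rat liver S9 or S9-free, then medium applied 24 h to VM7Luc4E2 cells; luciferase. Endpoint is per-concentration difference, S9-positive minus negative.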

[4] = CCTE_Deisenroth_AIME_384WELL_CTox_Inactive: Cytotoxicity Assessment (CTOX) in CCTE's 384-well Estrogen Receptor Transactivation Assay without AIME metabolic competence (metabolism negative), Deisenroth Lab (AID 2284039; active = hit-call score of the fitted dose curve at least 0.9, where 1 is the maximum;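 also: cell viability via live-cell protease substrate cleaved to fluorescent probe; cells exposed 24 h to medium preincubated 2 h with alginate-water beads without S9; loss of fluorescence signal means loss of viability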)
Outline: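 VM7Luc4E2 human breast cells received conditioned medium from a 2 h incubation of chemical with alginate-water microspheres (no S9), then were exposed 24 h. Viability was read as protease-substrate cleavage to a fluorescent probe; loss of signal was fitted bidirectionally over 0.002–200 uM.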

[5] = CCTE_Shafer_MEA_dev_firing_rate_mean: CCTE's Neural Network Formation Assay for Mean Firing Rate, Shafer Lab (AID 2284031)
Outline: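 Rat primary cortical neurons were seeded on multielectrode arrays and treated from plating through day 12, with redosing at each feed. Spontaneous spiking was recorded four times; mean firing rate AUC was fitted downward against DMSO.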

[6] = CCTE_Shafer_MEA_dev_per_burst_spike_percent: CCTE's Neural Network Formation Assay for Percent of Spikes in a Burst, Shafer Lab (AID 2284032)
Outline: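 Rat primary cortical neurons on 16-electrode MEA wells, dosed from plating day 0 for 12 days with renewal on DIV 5 and 9; spikes-in-bursts percentage averaged over bursting electrodes, collapsed as AUC across days 5, 7, 9, 12; loss direction versus DMSO.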

[7] = CCTE_Shafer_MEA_dev_burst_rate: CCTE's Neural Network Formation Assay for Burst Rate, Shafer Lab (AID 2284042)
Outline: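 Rat primary cortical cultures on PEI/laminin MEA; compound from plating, re-dosed at DIV 5, 9 media change. Single-electrode bursts/recording length, well mean of active electrodes; AUC over DIV 5–12 recordings; loss-of-signal vs DMSO.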

[8] = CCTE_Shafer_MEA_dev_per_burst_interspike_interval: CCTE's Neural Network Formation Assay for Burst Interspike Interval, Shafer Lab (AID 2284044);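 also: mean spike spacing inside bursts as AUC over recordings on days 5 7 9 12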
Outline: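 Primary rat cortical neurons on 48-well MEA plates, exposed from day 0 through day 12, treatment renewed at DIV 5 and 9. Within-burst interspike interval recorded days 5, 7, 9, 12, well-averaged, summarised as AUC; negative fit versus DMSO.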

[9] = CCTE_Shafer_MEA_dev_burst_duration_mean: CCTE's Neural Network Formation Assay for Mean Burst Duration, Shafer Lab (AID 2284045)
Outline: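 Primary rat cortical neurons on 48-well 16-electrode MEA plates, exposed from day 0 with renewal at DIV 5 and 9; spontaneous activity recorded on days 5, 7, 9, 12. Well-mean burst duration across bursting electrodes, collapsed as trapezoidal AUC; DMSO baseline.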

[10] = CCTE_Shafer_MEA_dev_interburst_interval_mean: CCTE's Neural Network Formation Assay for Mean Interburst Interval, Shafer Lab (AID 2284046);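 also: well-mean interburst interval of bursting electrodes as AUC over four recording days; curve fitted for decrease in interburst interval relative to DMSO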
Outline: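 Rat cortical neurons, 1.5 x 10^5 cells/well, 48-well MEA; compound from day 0 through DIV 12, media and treatment renewed DIV 5/9. Recordings DIV 5, 7, 9, 12; well-mean interburst interval → trapezoidal AUC, loss direction vs DMSO.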

[11] = CCTE_Shafer_MEA_dev_inter_network_spike_interval_mean: CCTE's Neural Network Formation Assay for Mean Inter-network Spike Interval, Shafer Lab (AID 2284047)
Outline: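 Primary rat cortical neurons on PEI-coated 48-well MEAs (16 electrodes/well) were exposed from plating day 0 to DIV 12, with dosing renewed at DIV 5 and 9. Recordings at DIV 5, 7, 9, 12 were collapsed by trapezoidal AUC, loss-of-signal fit vs DMSO.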

[12] = CCTE_Shafer_MEA_dev_network_spike_number: CCTE's Neural Network Formation Assay for Number of Network Spikes, Shafer Lab (AID 2284048)
Outline: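 Primary rat cortical neurons on PEI/laminin 48-well MEA plates, dosed from plating day 0 for 12 days, renewed at DIV 5 and 9. Network spike counts recorded DIV 5, 7, 9, 12, collapsed as trapezoidal AUC; DMSO baseline.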

[13] = CCTE_Shafer_MEA_dev_network_spike_peak: CCTE's Neural Network Formation Assay for Mean Number of Electrodes in Network Spike, Shafer Lab (AID 2284049)
Outline: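 Network-spike peak electrode count from recordings on days 5, 7, 9 and 12 was combined as trapezoidal area under the curve. Rat cortical cultures were treated continuously from plating, with compound renewed at each feed (DIV 5, 9); fits versus DMSO.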

[14] = CCTE_Shafer_MEA_dev_spike_duration_mean: CCTE's Neural Network Formation Assay for Mean Spike Duration, Shafer Lab (AID 2284051);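 also: mean network spike duration pooled as area under curve over DIV 5 to 12 recordings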
Outline: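 Rat cortical primary cultures, 48-well MEA (16 electrodes/well); compound from plating, renewed DIV 5, 9. Network spike duration (AxIS adaptive detector) recorded DIV 5/7/9/12, combined as trapezoidal AUC; loss direction vs DMSO.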

[15] = CCTE_Shafer_MEA_dev_network_spike_duration_std: CCTE's Neural Network Formation Assay for Standard Deviation of Network Spike Duration, Shafer Lab (AID 2284052);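 also: area under curve of spike duration SD across recording days 5 to 12; hits are decreases in network spike duration SD versus DMSO vehicle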
Outline: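 Rat cortical cultures, 1.5 x 10^5 cells/well, exposed continuously from plating to DIV 12 with media/compound renewal at DIV 5, 9. Spontaneous activity recorded DIV 5/7/9/12, AxIS adaptive spike detector; AUC across days; negative direction vs DMSO.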

[16] = CCTE_Shafer_MEA_dev_per_network_spike_spike_number_mean: CCTE's Neural Network Formation Assay for Mean Number of Spikes in a Network Spike, Shafer Lab (AID 2284053)
Outline: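 Rat cortical primary cultures on 48-well MEA; compound from day 0, re-dosed with full media change DIV 5, 9. Recorded DIV 5, 7, 9, 12; spikes in 0.05 s window at network-spike peak ÷ total network spikes; AUC; loss vs DMSO.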

[17] = CCTE_Shafer_MEA_dev_per_network_spike_spike_percent: CCTE's Neural Network Formation Assay for Percent of Spikes in a Network Spike, Shafer Lab (AID 2284054)
Outline: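 Rat primary cortical neurons were grown on 48-well MEA plates (16 electrodes/well), exposed from plating day 0 through day 12, with treatment renewed on DIV 5 and 9. Percent of spikes within 0.05 s network-spike peaks was measured, summarised as AUC across days 5, 7, 9, 12.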

[18] = CCTE_Shafer_MEA_dev_active_electrodes_number: CCTE's Neural Network Formation Assay for Number of Active Electrodes, Shafer Lab (AID 2284040; active = hit-call score of the fitted dose curve at least 0.9, where 1 is the maximum)
Outline: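 Primary rat cortical neurons on 16-electrode MEA wells, exposed from day 0 through day 12 with compound renewed at DIV 5 and 9 feeds. Active electrodes (mean firing ≥5 spikes/min) counted at DIV 5, 7, 9, 12; trapezoidal AUC across days, loss-of-signal versus DMSO.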

[19] = CCTE_Shafer_MEA_dev_bursting_electrodes_number: CCTE's Neural Network Formation Assay for Number of Bursting Electrodes, Shafer Lab (AID 2284043; active = hit-call score of the fitted dose curve at least 0.9, where 1 is the maximum)
Outline: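 Primary rat cortical neurons plated on 16-electrode MEA wells, exposed from day 0 with compound renewed at DIV 5 and 9. Electrodes bursting ≥1 burst per 2 min counted on days 5, 7, 9 and 12; trapezoidal AUC across days, fitted for loss versus DMSO.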

DIO2 (gene 1734) = assay: CCTE_GLTED_hDIO2: CCTE's human Deiodinase 2 (DIO2) Inhibition Assay, Great Lakes Toxicology and Ecology Division (GLTED) Lab (AID 2284050; active = hit-call score of the fitted dose curve at least 0.9, where 1 is the maximum)
Outline: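 hDIO2 enzyme + test chem, 3 h → free iodide from substrate; step 2: Sandell-Kolthoff (Ce IV reduction by As, iodide-catalysed), spectrophotometric read. Triplicate plates; DMSO = baseline.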

Measured: AC50

Cc1ccc(C(C)C)cc1
inactive: [1] | [2] | [3]

c1ccc2n[nH]nc2c1
inactive: [1] | [4]

Clc1ccccc1C(c1ccccc1)(c1ccccc1)n1ccnc1
inactive: [5] | [6] | [7] | [8] | [9] | [10] | [11] | [12] | [13] | [14] | [15] | [16] | [17]

CC(C)(c1cc(Br)c(O)c(Br)c1)c1cc(Br)c(O)c(Br)c1
active: DIO2 (gene 1734) 48.6 µM
inactive: [5] | [6] | [18] | [7] | [19] | [8] | [9] | [10] | [11] | [12] | [13] | [14] | [15] | [16] | [17]
